From PubChem BioAssay
Unmarked numbers belong to inactive results. Calls of active or inactive are those of the source.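 Rule for the calls: active = mean inhibition above 46.5%, the solvent-only control mean plus 3 SD; inactive = the rest.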

The compounds below were run against Nuclear receptor coactivator 2 (Homo sapiens) (UniProt Q15596) (assay: inhibition of GAL4-SRC2 driven luciferase expression – cell-based, luminescence, HEK293, triplicate, confirmation (AID 652008;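 note: 0% = DMSO-treated cells and 100% = Gossypol at 36 µM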)). Details: HEK293 GAL4-SRC2 luciferase reporter, at 8.9 µM, hits give high values.
Chain of Nuclear receptor coactivator 2 (Homo sapiens) (Q15596 whole entry, looked up, the tested form may be a part): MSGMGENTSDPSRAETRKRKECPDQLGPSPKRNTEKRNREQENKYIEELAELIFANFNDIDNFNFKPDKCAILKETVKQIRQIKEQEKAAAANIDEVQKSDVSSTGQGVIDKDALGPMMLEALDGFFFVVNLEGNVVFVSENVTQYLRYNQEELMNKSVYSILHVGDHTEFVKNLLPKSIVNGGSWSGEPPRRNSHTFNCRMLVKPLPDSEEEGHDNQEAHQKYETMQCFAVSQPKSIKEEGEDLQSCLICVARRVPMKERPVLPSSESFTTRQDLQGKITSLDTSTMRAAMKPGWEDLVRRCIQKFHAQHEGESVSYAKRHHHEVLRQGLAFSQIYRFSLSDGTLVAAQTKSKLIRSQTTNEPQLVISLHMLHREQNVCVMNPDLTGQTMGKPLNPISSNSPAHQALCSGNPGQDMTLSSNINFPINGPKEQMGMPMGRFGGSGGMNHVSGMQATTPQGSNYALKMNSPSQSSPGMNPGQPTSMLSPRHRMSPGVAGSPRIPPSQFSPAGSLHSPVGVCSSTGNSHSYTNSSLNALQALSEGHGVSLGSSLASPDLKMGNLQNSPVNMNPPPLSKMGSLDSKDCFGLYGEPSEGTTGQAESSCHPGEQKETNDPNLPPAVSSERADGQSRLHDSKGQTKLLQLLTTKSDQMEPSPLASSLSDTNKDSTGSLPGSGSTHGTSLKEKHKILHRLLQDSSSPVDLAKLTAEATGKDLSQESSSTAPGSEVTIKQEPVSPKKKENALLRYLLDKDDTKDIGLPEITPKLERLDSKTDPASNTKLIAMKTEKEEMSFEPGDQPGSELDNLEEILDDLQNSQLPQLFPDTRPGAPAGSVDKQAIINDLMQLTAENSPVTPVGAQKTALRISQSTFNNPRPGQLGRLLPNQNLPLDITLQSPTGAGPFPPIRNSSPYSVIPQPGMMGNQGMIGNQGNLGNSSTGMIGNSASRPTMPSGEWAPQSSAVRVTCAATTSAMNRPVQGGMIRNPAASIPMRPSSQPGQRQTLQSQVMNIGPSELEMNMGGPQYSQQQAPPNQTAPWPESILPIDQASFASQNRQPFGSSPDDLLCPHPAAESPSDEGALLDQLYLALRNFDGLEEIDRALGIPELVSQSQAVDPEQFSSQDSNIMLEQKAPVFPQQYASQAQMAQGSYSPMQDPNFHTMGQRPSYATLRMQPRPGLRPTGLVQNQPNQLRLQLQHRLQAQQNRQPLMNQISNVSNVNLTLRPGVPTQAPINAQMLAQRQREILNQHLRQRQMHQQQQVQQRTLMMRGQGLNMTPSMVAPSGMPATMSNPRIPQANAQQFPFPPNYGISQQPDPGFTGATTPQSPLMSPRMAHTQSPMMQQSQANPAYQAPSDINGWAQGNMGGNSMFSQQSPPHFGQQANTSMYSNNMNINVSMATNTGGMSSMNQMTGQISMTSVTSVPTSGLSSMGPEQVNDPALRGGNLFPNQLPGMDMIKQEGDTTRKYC

SMILES	inhibition
COc1ccc(N2CCN(C(=O)CCCCCn3c(=S)[nH]c4ccc(N5CCOCC5)cc4c3=O)CC2)cc1	-4.46%
CCCCN(CCCNC(=S)NCCCc1cnc[nH]1)c1ccc(Br)cn1	39.1%
CCOc1ccc(NC(=S)C(C#N)=C2N(C)c3ccccc3N2C)cc1	-15.8%
CCOC(=O)C1(Cc2ccccc2)CCN(Cc2ccnc3ccccc23)CC1	14.6%
CCOc1ccc(-c2nc(CSCC(=O)NC3CCN(Cc4ccccc4)CC3)c(C)o2)cc1	19.7%
Cc1cccc(C)c1Nc1nnc(SC(C)C(=O)Nc2c(C)n(C)n(-c3ccccc3)c2=O)s1 (stereo not given)	-13.2%
O=C(CSCc1ccc(C(=O)O)cc1)Nc1ccccc1	-31.5%
CC1CCc2c(sc3nc(CSc4ncn[nH]4)[nH]c(=O)c23)C1 (stereo not given)	35.2%
COc1cc(OC)cc(C(=O)NCC2CCN(C(=O)C(=O)c3cccs3)CC2)c1	18%
FC(F)(F)c1cnc(NNC(=S)Nc2ccccc2)c(Cl)c1	14%
Cc1ccc(C(=O)c2cnc3ccccc3c2-c2ccccc2)cc1	16.4%
Cc1nc(-c2ccc(NC(=O)c3ccco3)cc2)cs1	60.4% (active)
CC(=O)c1cccc(NC(=O)Nc2ccc(C(=O)N3CCOCC3)cc2)c1	17.1%
COc1ccccc1/C=C/C1(C(=O)NC2CCCC2)CC(=O)N1c1ccc(F)cc1 (stereo not given)	49.2% (active)
COc1cccc(/C=N/NC(=O)c2cc(-c3ccccn3)nc3ccccc23)c1O	19.8%
